The values below come from PubChem BioAssay AID504329 (Southern Research Specialized Biocontainment Screening …, 2011).

In all, about 340,000 compounds went through this assay and about 1,000 (0.29%) were called active. No stated cut-off is given here; in the data, inconclusive means inhibition above about 27% without an active follow-up result; inactive means below that. These entries were drawn from the full list. Results with a measured potency or affinity are listed apart.

A short description of the experiment: NS1A inhibition, H1N1 influenza, cell based functional assay (AID 504329). The following applies: percent inhibition, at 12.5 µM, stronger effect = higher value.
As for `O=C1[C@H]2[C@@H](C(=O)N1c1cccc3ccccc13)C1(C(=O)c3ccccc3C1=O)N1CCC[C@@H]21`, the inhibition is -0.49% (inactive).

As to `COc1cc(OC)nc(NC(=O)NS(=O)(=O)c2ccccc2Cl)n1`, the inhibition is -10.9% (inactive).

Consider `COc1nc(C)nc(NC(=O)NS(=O)(=O)c2ccccc2Cl)n1`, for which the inhibition is -15.1% (inactive).

With `C/C(=N\NC(=O)c1ccccc1OCc1ccc(F)cc1)c1ccccn1`, the inhibition was -7.95% (inactive).

Regarding `C/C(=N\NC(=O)c1ccccc1)c1cccc(Br)c1`, the inhibition was 3.22% (inactive).

Turning to `C/C(=N\NC(=O)c1cccc(Br)c1)c1cccnc1`, the inhibition was 0.75% (inactive).

In the case of `C/C(=N\NC(=O)c1cccc2ccccc12)c1cccs1`, the inhibition was -0.84% (inactive).

On to `O=C(NCCNC(=O)c1ccccc1F)c1ccccn1`, for which the inhibition was -7.82% (inactive).

As to `C/C(=N/NC(=O)c1ccccn1)c1ccc(O)cc1`, the inhibition was -1.61% (inactive).

With `CCc1ccc(/C(C)=N/NC(=O)c2ccccn2)cc1`, the inhibition was -11.6% (inactive).

As to `C/C(=N\NC(=O)c1cccc2ccccc12)c1cccnc1`, the inhibition was -8.98% (inactive).

Consider `COc1cccc2cc(CC(=O)c3ccccc3)c(=O)oc12`, for which the inhibition is -8.03% (inactive).

`COc1ccc(-c2oc(=O)c3cc(OC)c(OC)cc3c2C#CCCCO)cc1`: the inhibition was 6.01% (inactive).

With `COc1ccc(CCNC(=O)CCCCCN2C(=O)c3ccccc3C2=O)cc1OC`, the inhibition was -8.38% (inactive).

For the compound `Cc1cc(OCC(=O)NCc2ccncc2)c2c3c(c(=O)oc2c1)CCCC3`, the inhibition is -0.56% (inactive).

Take `NC(=O)C1CCCc2c1n(Cc1ccccc1)c1ccccc21` (configuration not stated): the inhibition is 1.35% (inactive).

Regarding `CN(c1ccc(OCC(=O)OCC(=O)Nc2ccc(OC(F)F)cc2)cc1)S(=O)(=O)c1cccs1`, the inhibition was -3.07% (inactive).

For the compound `Cn1c(C(=O)NCCCN2CCN(c3ccccc3F)CC2)cc2c(=O)n(C)c3ccccc3c21`, the inhibition was 2.56% (inactive).

Take `C/C(=N/NC(=O)c1ccccn1)c1ccncc1`: the inhibition was 19.9% (inactive).

With `C/C(=N/NC(=O)c1ccccn1)c1c[nH]c2ccccc12`, the inhibition is 9.32% (inactive).

Regarding `C/C(=N/NC(=O)c1ccncc1)c1c[nH]c2ccccc12`, the inhibition is 3.5% (inactive).

As to `C/C(=N\Nc1ccc(Cl)cc1)c1ccccn1`, the inhibition was -19.3% (inactive).

Regarding `Cc1sc2ncnc(Nc3ccccc3)c2c1C`, the inhibition is 1.18% (inactive).

Consider `C/C(=N\Nc1ncc(Cl)cc1Cl)c1ccc(C#N)cc1`, for which the inhibition is -7.31% (inactive).

Take `Cc1sc2ncnc(N/N=C/c3ccccc3O)c2c1C`: the inhibition is 12.5% (inactive).

Turning to `O=C(N/N=C(\c1ccccc1)c1ccccn1)c1ccccc1Cl`, the inhibition was 7.83% (inactive).

`Nc1cc(N)nc(SCC(=O)NCc2ccco2)n1`: the inhibition was 0.81% (inactive).

In the case of `CN(C(=O)Oc1ccc([N+](=O)[O-])cc1)c1ccccc1`, the inhibition is 5.58% (inactive).

Regarding `COCCn1c(=O)[nH]c2cc(C(=O)N3CCN(c4cccc(C(F)(F)F)c4)CC3)ccc2c1=O`, the inhibition was 4.36% (inactive).

Regarding `O=C1NC2NC(=O)N(C(Cc3ccccc3)C(=O)O)C2N1` (configuration not stated), the inhibition was 7.19% (inactive).

With `Clc1ccccc1N=Nc1ccccn1`, the inhibition was 2.66% (inactive).

Regarding `COc1ccc(C(=O)COC(=O)c2ccccn2)cc1OC`, the inhibition was 2.06% (inactive).

For the compound `O=C(COC(=O)c1ccccn1)c1ccc(Br)cc1`, the inhibition is 13.3% (inactive).

Take `C/C(=N\Nc1ccc(Cl)c(C(=O)O)c1)c1ccccn1`: the inhibition was -11.6% (inactive).

For `O=C1CC(=C(c2ccccc2)c2ccccc2)C(=O)N1CCCCN1CCN(c2ccccc2)CC1`, the inhibition is 0.53% (inactive).

Turning to `COc1cc(/C=C/C(=O)Nc2cccc(S(=O)(=O)N3CCOCC3)c2)ccc1OCC#N`, the inhibition was -0.73% (inactive).

Consider `CN(C(=O)CN1C(=O)c2cc(Cl)c(Cl)cc2C1=O)C1CCS(=O)(=O)C1` (configuration not stated), for which the inhibition is -4.84% (inactive).

For the compound `Cn1nc([N+](=O)[O-])c(C(C#N)c2ccccn2)c(Cl)c1=O` (configuration not stated), the inhibition is 7.2% (inactive).

In the case of `Cn1nc([N+](=O)[O-])c(C(C#N)c2nc3ccccc3n2C)c(Cl)c1=O` (configuration not stated), the inhibition is 3.66% (inactive).

As for `CCCn1nc([N+](=O)[O-])c(C(C#N)c2nc3ccccc3o2)c(Cl)c1=O` (configuration not stated), the inhibition is 17.6% (inactive).

As for `CCn1nc([N+](=O)[O-])c(C(C#N)c2nc3ccccc3n2C)c(Cl)c1=O` (configuration not stated), the inhibition was 0.82% (inactive).

As for `Cc1cc(C)cc(NC(=O)C(OC(=O)c2sccc2C)c2ccccc2)c1` (configuration not stated), the inhibition is -3.16% (inactive).

Turning to `COc1ccc(S(=O)(=O)N2CCCC2C(=O)NCc2ccccc2Cl)cc1` (configuration not stated), the inhibition is -6.48% (inactive).

For `CC1(C)CC(=O)C2=C(C1)OC(=O)CC2c1cccs1` (configuration not stated), the inhibition is -6.75% (inactive).

Take `CCN(CC)S(=O)(=O)c1ccc(Cl)c(NC(=O)COC(=O)c2c(C)noc2C)c1`: the inhibition was -8.29% (inactive).

On to `COc1ccc2nc(SC(C)C(=O)NCC(=O)Nc3ccc(F)c(F)c3F)[nH]c2c1` (configuration not stated), for which the inhibition is -9.36% (inactive).

For `C/C(=N\NC(=O)CN1CCN(Cc2ccccc2)CC1)c1cccs1`, the inhibition is 0.29% (inactive).

With `O=C(CNC(=O)c1ccccc1F)OCCCOC(=O)CNC(=O)c1ccccc1F`, the inhibition is -5.51% (inactive).

Take `NC(=O)COC(=O)/C=C/c1ccc(S(=O)(=O)N2CCCCCC2)cc1`: the inhibition was 5.4% (inactive).

On to `C[C@H]1CCC[C@]2(O[C@H](CCO)C[C@@H](O)[C@@H]2O)O1`, for which the inhibition was -6.34% (inactive).

As for `Cc1nc(C(F)(F)F)c(C(=O)NC(=O)Nc2ccccc2)s1`, the inhibition is -2.55% (inactive).

As to `Cc1nc(C(F)(F)F)c(C(=O)N/N=C(\N)c2cccnc2)s1`, the inhibition was -4.6% (inactive).

As to `COc1ccccc1Oc1ncnc2c1cnn2-c1ccccc1`, the inhibition is -2.97% (inactive).

Turning to `CCOC(=O)N1CCc2c(sc(NC(=O)C3COc4ccccc4O3)c2C(N)=O)C1` (configuration not stated), the inhibition was -11.4% (inactive).

As to `C#CCOCCOCCOCCNc1nc(N2CCN(C(=O)CCCCCCCCCCNC(=O)[C@H]([C@@H](C)CC)n3cc(CCCCN=C(N)N)nn3)CC2)nc(N2CCN(C(=O)CCCCCCCCCCNC(=O)[C@H](CO)n3cc(CCCSC)nn3)CC2)n1`, the inhibition was -16.7% (inactive).

Turning to `C#CCOCCOCCOCCNc1nc(N2CCN(C(=O)CCCCCCCCCCNC(=O)[C@H]([C@@H](C)CC)n3cc(CCCCCN)nn3)CC2)nc(N2CCN(C(=O)CCCCCCCCCCNC(=O)[C@H](CO)n3cc(CCCCCN)nn3)CC2)n1`, the inhibition was 22.1% (inactive).

Consider `O=C(COC(=O)c1ccc2ncsc2c1)NC(=O)c1ccccc1`, for which the inhibition is -8.75% (inactive).

`N#CC(c1ccccc1)c1cnccn1` (configuration not stated): the inhibition was -11% (inactive).

Consider `Oc1ccc(/C=N/Nc2ccc(C(F)(F)F)cn2)cc1`, for which the inhibition is 13.7% (inactive).

With `Cc1ncc(CO)c(/C=N/Nc2cccc(Cl)n2)c1O`, the inhibition was -2.98% (inactive).

For `Cc1ncc(CO)c(/C=N/NC(=S)Nc2ccc(C(C)C)cc2)c1O`, the inhibition is 11.8% (inactive).

For `Cc1ncc(CO)c(/C=N/NC(=S)Nc2ccc(Cl)c(Cl)c2)c1O`, the inhibition was 2.53% (inactive).

Turning to `COc1cc(/C=N/Nc2ccc(C(F)(F)F)cn2)cc(OC)c1O`, the inhibition is -10.9% (inactive).

In the case of `COc1ccccc1N/N=C/c1c(CO)cnc(C)c1O`, the inhibition is 2.27% (inactive).

Consider `COc1ccccc1N(C(=O)c1ccco1)C(C(=O)NC1CCCCC1)c1cc(OC)c(OC)c(OC)c1` (configuration not stated), for which the inhibition was 7.04% (inactive).

`CC(C)=C1C2CCC1C1C(=O)N(NC(=O)COc3ccc(C(C)(C)C)cc3)C(=O)C21` (configuration not stated): the inhibition was 4.52% (inactive).

As for `Cc1ccc(-c2nnn(CCOc3cccc(Br)c3)n2)cc1`, the inhibition is -6.07% (inactive).

On to `c1ccc2nc3[nH]cnc3nc2c1`, for which the inhibition is 1.88% (inactive).

As to `COc1ccc(NC(=O)CC2(CC(=O)N3CCOCC3)CCCC2)cc1Cl`, the inhibition was -1.17% (inactive).

For the compound `CC1CC(C)CN(S(=O)(=O)c2ccc(C(=O)Nc3nnc(C4CC4)o3)cc2)C1` (configuration not stated), the inhibition is -2.79% (inactive).

As for `CC(C)(C)NC(=O)C(c1ccccc1F)N(Cc1ccco1)C(=O)c1csnn1` (configuration not stated), the inhibition was -1.84% (inactive).

As for `O=C(O)C(c1ccccc1)N1C(=O)/C(=C\c2ccc(O)c(O)c2)SC1=S` (configuration not stated), the inhibition is 10.8% (inactive).

Consider `Cc1ccccc1/C=N/Nc1nc2ccccc2[nH]1`, for which the inhibition was -2.18% (inactive).

`COc1ccc([N+](=O)[O-])cc1/C=N/Nc1nn[nH]n1`: the inhibition is -3.63% (inactive).

On to `COc1ccc(O)c(/C=N/Nc2nc3ccccc3[nH]2)c1`, for which the inhibition is -13.2% (inactive).

For the compound `Cc1nc2ccc(C(=O)N/N=C/c3cc([N+](=O)[O-])ccc3O)cc2[nH]1`, the inhibition is 19% (inactive).

Turning to `O=S1(=O)N=C(N/N=C/c2cccs2)c2ccccc21`, the inhibition was 3.71% (inactive).

In the case of `Oc1ccccc1/C=N/Nc1nn[nH]n1`, the inhibition is -4.08% (inactive).

On to `C(=N\Nc1nc2ccccc2[nH]1)/c1ccc2ncccc2c1`, for which the inhibition was -2.83% (inactive).

Consider `O=S1(=O)N=C(N/N=C/c2ccco2)c2ccccc21`, for which the inhibition is -20% (inactive).

With `Cc1ccc(C(=O)N2CCN(c3ccccc3Cl)CC2)cc1[N+](=O)[O-]`, the inhibition is -8.39% (inactive).

For `COCCn1c(-c2ccc(SC)cc2)nc2c1c(=O)[nH]c(=O)n2CC(C)C`, the inhibition is 6.85% (inactive).

Turning to `Cc1ccc(C)c(OC(C)C(=O)Nc2nccs2)c1` (configuration not stated), the inhibition is -0.26% (inactive).

In the case of `Cc1ccc(S(=O)(=O)N[C@H](C(=O)OCC(=O)NC(=O)Nc2ccc3c(c2)OCCO3)C(C)C)cc1`, the inhibition is -8.36% (inactive).

As for `CC(=O)Nc1ccc(NC(=O)C(C)OC(=O)C(C)SCC(=O)Nc2ccc(C)cc2)cc1` (configuration not stated), the inhibition was -10.9% (inactive).

On to `N#Cc1ccccc1S(=O)(=O)N1CCN(CC(=O)Nc2ccccc2C(=O)NC2CC2)CC1`, for which the inhibition is -1.3% (inactive).

For `Fc1ccc(-c2csc(-c3ccccn3)n2)cc1F`, the inhibition is -3.95% (inactive).

On to `Cc1ccc2ccc3cccc4ccc1c2c34`, for which the inhibition was -18.9% (inactive).

Take `COc1cnc(-c2ccccn2)nc1Sc1ccc(F)cc1`: the inhibition was 6.63% (inactive).

Take `O=[N+]([O-])c1cc(Cl)cc(/C=N/Nc2nc3ccccc3s2)c1O`: the inhibition is 3.56% (inactive).

Turning to `O=[N+]([O-])c1ccc(/C=N/NC2=NS(=O)(=O)c3ccccc32)cc1`, the inhibition was 1.07% (inactive).

Take `O=[N+]([O-])c1ccc(/C=N/Nc2ccccn2)cc1`: the inhibition was -3.42% (inactive).

With `O=[N+]([O-])c1ccc(O)c(/C=N/Nc2ccccc2Cl)c1`, the inhibition is -14.4% (inactive).

For the compound `O=[N+]([O-])c1ccc(Cl)cc1C=NNc1ccccn1`, the inhibition was -1.7% (inactive).

Consider `O=[N+]([O-])c1ccc(NN=Cc2cc(Br)ccc2O)nc1`, for which the inhibition is 6.5% (inactive).

`O=[N+]([O-])c1cccc(/C=N/NC2=NS(=O)(=O)c3ccccc32)c1`: the inhibition was -4.67% (inactive).

As for `O=[N+]([O-])c1cccc(/C=N/Nc2ccccn2)c1`, the inhibition was 0.08% (inactive).

Usually inhibition stands for the change of the read-out against control, counted positive when it falls.
